Screens as filed in PubChem.
DAX1 inh-1 – DAX1 (NR0B1) inhibitors, primary screen, cell-based, HEK293, Gal4-DAX1, luciferase luminescence | inhibition, % at 6.75 µM | Nuclear receptor subfamily 0 group B member 1 (Homo sapiens), P51843 | 340,000 compounds, 0.99% hits | HEK293 Gal4-DAX1 luciferase reporter;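 active = inhibition above the mean over all tested compounds plus 3 SD, cut at about 4.2% in these data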;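 note: 0% = DAX1-transfected cells with DMSO and 100% = empty-vector control cells with DMSO; inhibition shows as a rise in luminescence from relieved DAX1 repression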
Target sequence (P51843 207-470 limits assumed): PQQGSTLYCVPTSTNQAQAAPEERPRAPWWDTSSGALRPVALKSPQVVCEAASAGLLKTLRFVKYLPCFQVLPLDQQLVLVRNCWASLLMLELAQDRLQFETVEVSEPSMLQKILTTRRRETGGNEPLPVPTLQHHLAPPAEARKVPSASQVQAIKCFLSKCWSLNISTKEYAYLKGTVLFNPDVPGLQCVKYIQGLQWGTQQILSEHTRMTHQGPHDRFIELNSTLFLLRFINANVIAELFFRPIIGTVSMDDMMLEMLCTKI
DAX1 inh-2 – DAX1 (NR0B1) inhibitors on StAR promoter, primary screen, cell-based, luminescence, SF-1 (NR5A1), full-length DAX-1; AID 652010, 2013; 370,000 compounds, 1.1% hits; HEK293T StAR-luciferase reporter, SF-1/DAX-1 repression relief; inhibition, % at 6.8 µM;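 active = inhibition above the mean over all tested compounds plus 3 SD, cut at about 3.6% in these data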;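 note: 0% = DAX-1 cells with DMSO and 100% = cells lacking DAX-1 with DMSO; higher inhibition means more luminescence from relief of DAX-1 repression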
hcDAF12 agonist – H. contortus DAF-12 nuclear receptor activators, primary screen, cell-based, luminescence, HEK293, lit1-tk-luc reporter; HEK293 hcDAF-12 lit1-tk-luc reporter; 0% DMSO, 100% Δ7-dafachronic acid; activation, % at 6.8 µM; 370,000 compounds, 1.4% hits; AID 652067, 2013;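 active = activation above the mean of all tested compounds plus 3 SD, cut at about 5.5% in these data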;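 note: 100% = response to 3 µM Δ7-dafachronic acid high control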
ssDAF12 agonist – S. stercoralis DAF-12 nuclear receptor activators, primary screen, cell-based, luminescence, HEK293, GRIP1 co-expression, lit1-tk-luc | activation, % at 6.8 µM | HEK293 ssDAF-12/GRIP1 lit1-tk-luc reporter; % of 3 µM dafachronic acid response | AID 652126, 2013 | 370,000 compounds, 1% hits;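 active = activation above the mean over all tested compounds plus 3 SD, cut at about 0.9% in these data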;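 note: 0% = DMSO-only wells and 100% = 3 µM delta7-dafachronic acid wells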
hgDAF-12 ag – H. glycines DAF-12 receptor agonists, primary screen, cell-based, luminescence, HEK293, GAL4 fusion, UAS-luciferase; HEK293 GAL4-hgDAF12 UAS-luciferase reporter, agonist luminescence; normalized to butyrate control; activation, % at 6.8 µM; 370,000 compounds, 1.8% hits; AID 687014, 2013;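 active = activation above a cutoff set at the mean of all screened compounds plus 3 SD, cut at about 10% in these data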;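 note: 0% = DMSO wells and 100% = sodium butyrate wells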
Starred values were filed as active, the others as inactive. Only some compounds are listed: those with a hit (about 4.1% of all), similar ones and a draw of the others.

CC(=O)Nc1ccc(-c2cc(N)n(-c3ccccc3)n2)cc1 was read as DAX1 inh-1 2, DAX1 inh-2 3.9*, hcDAF12 agonist 4, ssDAF12 agonist -1 and hgDAF-12 ag 11*.
Screening Cc1cc(C)n(-c2cc(N3CCN(S(=O)(=O)c4ccc(C)c(C)c4)CC3)ccc2[N+](=O)[O-])n1 returned DAX1 inh-1 5.4*, DAX1 inh-2 0, hcDAF12 agonist 2, ssDAF12 agonist -1 and hgDAF-12 ag -1.
For C=CCN1C=C2C(=O)C(C)(OC(=O)C3CCCC3)C(=O)C=C2C=C1c1ccsc1 (stereo unspecified) the results were DAX1 inh-1 1, DAX1 inh-2 1, hcDAF12 agonist 4, ssDAF12 agonist 1.4* and hgDAF-12 ag 6.
COc1ccc(C(C(=O)Nc2ccc(F)cc2)N2CCN(CC(=O)N3CCCC3)CC2)cc1 (stereo unspecified) was read as DAX1 inh-2 4.2*, hcDAF12 agonist -1, ssDAF12 agonist -1 and hgDAF-12 ag -2.
Screening COC(=O)c1ccc(NC(=S)Nc2ccc(O)cc2)cc1 returned DAX1 inh-1 0, DAX1 inh-2 -1, hcDAF12 agonist 0, ssDAF12 agonist 0 and hgDAF-12 ag -1.
`COc1ccc(-c2nc(CCl)cs2)cc1` gave DAX1 inh-1 -1, DAX1 inh-2 2, hcDAF12 agonist 4, ssDAF12 agonist 0 and hgDAF-12 ag 5.
For Cc1ccc(C2=NN(C(=O)CCCC(=O)O)C(c3ccco3)C2)cc1 (stereo unspecified) the results were DAX1 inh-1 0, DAX1 inh-2 -1, hcDAF12 agonist 1, ssDAF12 agonist 1.1* and hgDAF-12 ag 4.
CCc1ccc(S(=O)(=O)NCCc2cn3cccc(C)c3n2)s1 was read as DAX1 inh-1 -1, DAX1 inh-2 1, hcDAF12 agonist 5, ssDAF12 agonist 2.2* and hgDAF-12 ag 4.
Screening COc1ccc(N2CC(O)=C(c3nc(-c4ccc(Cl)cc4)cs3)C2=N)cc1 returned DAX1 inh-1 0, DAX1 inh-2 1, hcDAF12 agonist 1, ssDAF12 agonist 0 and hgDAF-12 ag 12*.
CSCCn1c(C(C)(C)C)cc(C(=O)O)c1C was read as DAX1 inh-1 1, DAX1 inh-2 0, hcDAF12 agonist 0, ssDAF12 agonist -1 and hgDAF-12 ag -1.
Cc1ccc(Oc2ccc(Cl)cc2NC(=O)c2ccc(F)cc2F)cc1 was read as DAX1 inh-1 6.0*, DAX1 inh-2 1, hcDAF12 agonist 2, ssDAF12 agonist -1 and hgDAF-12 ag 2.
Screening CSCCNC(=O)C1(C)CCN1C(=O)C/C=C/c1ccccc1 (stereo unspecified) returned DAX1 inh-2 0, hcDAF12 agonist 2, ssDAF12 agonist 1.2* and hgDAF-12 ag 1.
`COc1ccc(C2CCc3cc4c(cc3C2=NO)OCO4)cc1OC` (stereo unspecified) gave DAX1 inh-1 -2, DAX1 inh-2 -2, hcDAF12 agonist -1, ssDAF12 agonist -1 and hgDAF-12 ag -3.
For C[C@H]1CCC(=O)N(CCSc2ccc(Br)cc2)CC1 the results were DAX1 inh-1 1, DAX1 inh-2 0, hcDAF12 agonist 0, ssDAF12 agonist -1 and hgDAF-12 ag 7.
CCc1ccc(/C(C)=N/NC(=O)c2c[nH]c3ccccc23)s1 was read as DAX1 inh-1 0, DAX1 inh-2 0, hcDAF12 agonist 6.5*, ssDAF12 agonist 1.1* and hgDAF-12 ag 4.
COc1cc2c(cc1OC)CN(C1CCCN(Cc3cccc(C(C)=O)c3)C1)CC2 (stereo unspecified) was read as DAX1 inh-1 0, DAX1 inh-2 0, hcDAF12 agonist 0, ssDAF12 agonist -1 and hgDAF-12 ag 0.
Screening CC1=C(C(=O)N(C(C)C)C(C)C)CC(CC(=O)NC2CC2)C(=O)N1CCC1=CCCCC1 (stereo unspecified) returned DAX1 inh-2 0, hcDAF12 agonist -1, ssDAF12 agonist -1 and hgDAF-12 ag -3.
Screening COCCCNC(=O)C1CCN(S(=O)(=O)c2ccc3[nH]c(=O)oc3c2)CC1 returned DAX1 inh-2 0, hcDAF12 agonist 2, ssDAF12 agonist -1 and hgDAF-12 ag 1.
